# EPAC2 antagonist: antagonists of human EPAC2 | Q8WZA2 | EPAC2 GEF exchange of Rap1B-BODIPY-GDP, fluorescence | Potency, µM (top dose mostly 114 µM), for inactives: at the top dose activity, negative = inhibition, actives largely listed as inhibitors | actives 0.18% (n = 360,000) | AID 720708; also: % is scaled to controls: 0 for no effect and ±100 for the full control effect; nearly all actives have a fitted effect of over 45% in size
# USP1-UAF1 inh: USP1/UAF1 (human) deubiquitinase inhibition; recombinant USP1/UAF1, Ub-Rhodamine cleavage fluorescence; Potency, µM (titrated, usually from 57.1 µM), for inactives: at the top dose activity change, negative = inhibition, hits mostly inhibitors; actives 0.23% (n = 390,000); AID 743255; also: % is scaled to controls: 0 for no effect and ±100 for the full control effect; nearly all actives have a fitted effect of over 60% in size
#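 In this screen, compounds sit with the deubiquitinase complex (1nM) for 15 min at room temperature before Ub-Rho is added at 150nM final. Fluorescence rise is then followed for 6 reads every 60 seconds.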
# EPAC2 ag: agonists of human EPAC2 (RAPGEF4); Q8WZA2; EPAC2 activation, biochemical qHTS; response scale: 100% = 6.5 mM cAMP response; Potency, µM (top dose mostly 154 µM), for the others: top-dose activation, hits mostly activators; actives 0.079% (n = 360,000); AID 720711; also: nearly all actives have a fitted effect of over 50% in size
#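 Exchange assay: 100 nM EPAC2 with 250 nM Rap1B-BODIPY-GDP and 50 uM GDP. Fluorescence (ex 480/em 540 nm) read every 5 min for 30 min at room temperature. Data normalized to 6.5 mM cAMP as agonist control.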
# VDR inhibitor: blocks the human vitamin D receptor; P11473; VDR-SRC2-3 peptide fluorescence polarization, 2 h; Potency, µM, for the others: max response, negative = inhibition, hits mostly inhibitors; actives 0.93% (n = 400,000); also: % is scaled to controls: 0 for no effect and ±100 for the full control effect
#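 Compounds are added to VDR with labelled SRC2-3 coactivator peptide and held 2 h at room temperature. Inhibition of the VDR–peptide interaction is then read as a change in fluorescence polarization.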
# EPAC1 ag: agonists of human EPAC1. AID 720707. Potency, µM (titrated, usually from 154 µM), for inactives: at the highest dose activation, hits mostly activators. EPAC1 agonist qHTS, biochemical assay; response scale: 100% = response to 6.5 mM cAMP. actives 0.073% (n = 360,000); also: nearly all actives have a fitted effect of over 60% in size
#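 EPAC1 100 nM, Rap1B–BODIPY-GDP 250 nM, unlabeled GDP 50 uM; compound titration; 5 min RT; kinetic read ex480/em540 at 5-min intervals ×30 min; data normalized to 6.5 mM cAMP agonist control.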
# EPAC1 antag: blocks human EPAC1 exchange factor; actives 0.14% (n = 360,000); Potency, µM (doses to about 115 µM), for the others: at the highest dose activity change, negative = inhibition, usual class: inhibitors; AID 720709; EPAC1 GEF assay, Rap1b-BODIPY-GDP exchange fluorescence; O95398;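 also: plate controls were vehicle for no effect and positive control for full effect; nearly all actives have a fitted effect of over 50% in size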
# An asterisk follows results filed as active; ? = inconclusive; . = no result given; ! = a repeat was not active; [ ] = dose if it differs, or a comment. This is a sample that favours compounds with a hit; in the whole collection about 1.2% have one here. Calls follow the shape of the dose curve; as a rule, active = well fitted curve in the direction sought with a large enough effect; inconclusive = small, poorly fitted or top-dose-only effect, or another doubt; inactive = no such curve, though single readings can be large; an effect the other way counts as inactive or inconclusive. Potency is read from the fitted curve at half-maximal effect.
SMILES,EPAC2 antagonist,USP1-UAF1 inh,EPAC2 ag,VDR inhibitor,EPAC1 ag,EPAC1 antag
Cc1cc(C)c2c(=O)n(CC(=O)Nc3cccc(F)c3)sc2n1,4%,-8%,8%,14µM*,-12%,-3%
COc1cc(NCCCC(C)N)c2ncccc2c1 (stereo unspecified),-4%,5µM*,6%,45µM*!,0%,?
c1ccc(CNc2nc3ccccc3[nH]2)cc1,3%,-1%,5%,7%,6%,1%
COc1ccc(C2=CC3=CC(=O)C(C)(O)C(=O)C3=CO2)cc1 (stereo unspecified),.,.,.,3%,.,.
COc1ccc(C(C[N+](=O)[O-])c2c(-c3ccccc3)cc3ccccn23)c(OC)c1 (stereo unspecified),7%,-20%,26%,71µM*,-1%,16%
Cc1ccc2c(c1)c1c3n2CCN(C(=O)c2cccc(C(F)(F)F)c2)C3CCC1 (stereo unspecified),.,-19%,.,-3%,.,.
NC(=O)N/N=C/c1c(F)cccc1F,-12%,4%,-1%,-15%,-6%,-16%
O=C1CC(=O)N(Cc2ccco2)C(=O)N1,?,-23%,2%,?,20%,?
Cc1cccc(C(=O)O/N=C(\c2ccccc2)c2cccnc2)c1,-29%,0%,23%,145%,16%,-21%
Cc1ccc(SC(CC(=O)c2ccc(F)cc2)C(=O)O)cc1 (stereo unspecified),-18%,-6%,10%,22µM*,-2%,?
CCCN(CCC)C(=O)c1cc([N+](=O)[O-])cc2c1-c1ccc([N+](=O)[O-])cc1C2=C(C#N)C#N,3%,?,-8%,40µM*,3%,9%
Cc1ccc(S(=O)(=O)/N=C2/NC(=O)/C(=C\c3ccccc3)S2)cc1,?,?,-18%,79µM*,-7%,?
CC1CCN(c2ccc3c(c2)S(=O)(=O)c2ccccc2C3=O)CC1,11%,?,28%,4%,89µM*,40%
COC(=O)[C@H](COC(C)(C)C)NC(=O)O[C@@H]1C(=O)c2cc(OC)ccc2O[C@H]1c1cccc(OC)c1,.,.,.,8%,.,.
COc1cc(C(=O)O)ccc1O,24%,-18%,6%,-5%,8%,-10%
N#CCCn1c(=O)c(-c2ccccc2)nc2cnc(Oc3ccccc3)nc21,.,.,.,2%,.,.
CC1(C)C(=O)C=C[C@]2(C)C1CC(=O)[C@]1(C)C2CC[C@@]2(C)C(c3ccoc3)OC(=O)C3O[C@@]321 (stereo partly specified),.,.,.,20µM*,.,.
O=C(c1ccc(CS(=O)(=O)c2c(Cl)cccc2Cl)o1)N1CCN(c2ccccc2)CC1,.,2%,.,-13%,.,.
CCOc1cc(/C=C(/C#N)C(=O)Nc2ccc(O)cc2)cc(Br)c1O,7%,?,4%,-17%,3%,?
CC/C=C\C/C=C\C/C=C\C/C=C\C/C=C\C/C=C\CCC(=O)NCC(=O)O,.,.,.,-12%,.,.
Fc1ccc(Nc2ncncc2-c2ccoc2)cc1,.,.,.,32µM*,.,.
CN1CCN(C(c2ccccn2)c2cc(Cl)c3cccnc3c2O)CC1 (stereo unspecified),-5%,-13%,8%,50µM*,-2%,-7%
CC1(C)O[C@H]2CC(=O)OC[C@@]23C1CC(=O)[C@]1(C)C3CC[C@@]2(C)[C@H](c3ccoc3)OC(=O)[C@H]3O[C@]321 (stereo partly specified),6%,?,7%,-5%,3%,-3%
CCC(=O)NC(c1ccccc1OC)c1ccc2cccnc2c1O (stereo unspecified),3%,-5%,12%,3%,8%,0%
CSCC[C@H](NC(=O)[C@H](Cc1ccccc1)NC(=O)[C@H](Cc1cnc[nH]1)NC(=O)CNC(=O)[C@@H](NC(=O)[C@H](C)NC(=O)[C@H](Cc1c[nH]c2ccccc12)NC(=O)[C@H](CCC(N)=O)NC(=O)[C@@H]1CCCN1C(=O)[C@@H](NC(=O)[C@@H]1CCC(=O)N1)C(C)C)C(C)C)C(N)=O,.,.,.,8%,.,.
Cc1cccc(NC(=O)c2cn(-c3ccccc3)nc2-c2ccccc2)c1C,.,-15%,.,-12%,.,.
Cc1ccc(C(=O)Nc2ccccn2)cc1S(=O)(=O)N1CCOCC1,4%,-18%,-7%,3%,7%,1%
CCOc1ccccc1NC(=S)Nn1cnnc1,2%,-7%,4%,40µM*,6%,-21%
CC(=O)N1CCN(c2ccc(NC(=O)c3ccc(OCc4ccccc4)cc3)cc2)CC1,1%[57.1 µM],-20%,10%,28µM*,-1%,1%
Cc1cc(C)c2c(=O)n(CC(=O)NCCCN3CCN(c4ccccc4F)CC3)sc2n1,-4%,-22%,9%,16µM*,-2%,12%

# Source: PubChem BioAssay (National Center for Advancing Translational Sciences (NCATS))
